Assay outcomes as filed in PubChem BioAssay.
Rows were chosen to be rich in hits. Some 3.3% of all compounds tested hit in one or more screens of this group.
NPSR antagonist: qHTS Assay for Antagonists of the Neuropeptide S Receptor: cAMP Signal Transduction. Q6W5P4. CHO-NPSR cells, cAMP TR-FRET, antagonist mode. Potency, µM (doses to about 38.3 µM), inactives show top-dose activity change, negative = inhibition, usual class: inhibitors. 220,000 compounds, 1% hits. AID 1461, 2008; also: potency is read from the fitted curve at half-maximal effect; % is scaled to controls: 0 for no effect and ±100 for the full control effect; nearly all actives have a fitted effect of over 50% in size
Target sequence (Q6W5P4 whole entry, looked up): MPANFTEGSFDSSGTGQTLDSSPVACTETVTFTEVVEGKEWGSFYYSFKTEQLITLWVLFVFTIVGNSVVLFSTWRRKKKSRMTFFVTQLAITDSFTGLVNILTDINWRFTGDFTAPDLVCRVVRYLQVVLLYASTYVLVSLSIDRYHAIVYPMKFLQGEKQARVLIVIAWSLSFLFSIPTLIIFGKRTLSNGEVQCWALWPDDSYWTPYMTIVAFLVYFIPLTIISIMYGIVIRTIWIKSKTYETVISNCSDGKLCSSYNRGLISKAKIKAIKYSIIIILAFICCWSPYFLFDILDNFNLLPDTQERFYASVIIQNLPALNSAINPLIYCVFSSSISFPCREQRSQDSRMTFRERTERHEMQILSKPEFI
PNC inhibitor: High Content Assay for Compounds that inhibit the Assembly of the Perinucleolar Compartment; 140,000 compounds, 3.1% hits; PC3M PTB-GFP, PNC prevalence imaging, 16 h; active compounds read low; activity change (PNC), negative = inhibition, % at 10 µM;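 active = readout at or below -70, meaning at least 70% loss of cells showing the perinucleolar compartment, a nuclear body marking cancer cells; inconclusive = readout between -30 and a set limit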;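 also: plate controls were DMSO wells for no effect and camptothecin positive control wells for full effect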
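Read-out is percentage of cells bearing a perinucleolar compartment, from automated 20x imaging of fixed, Hoechst-stained PC3M PTB-GFP cells. Cells were seeded 4 h, then exposed 16 h to compound (23 nl of library stock) in duplicate plates.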
ALOX12 inhib: qHTS Assay for Inhibitors of 12-hLO (12-human lipoxygenase); Polyunsaturated fatty acid lipoxygenase ALOX12 (Homo sapiens), P18054; purified 12-hLO, xylenol orange hydroperoxide absorbance; Potency, µM (top dose mostly 57.1 µM), inactives show at the top dose activity change, negative = inhibition, most hits filed as inhibitors; 150,000 compounds, 0.12% hits; AID 1452, 2008; also: potency is read from the fitted curve at half-maximal effect; % is scaled to controls: 0 for no effect and ±100 for the full control effect; nearly all actives have a fitted effect of over 55% in size
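Purified human 12hLO (150 nM), preincubated 15 min with compound, then 40 uM arachidonic acid for 30 min, room temperature, Hepes pH 7.0 with 0.01% Triton X-100. Hydroperoxide detected by ferrous iron/xylenol orange; 573/405 nm absorbance ratio gives reaction progress.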
HttQ103 aggreg: qHTS Multiplex Assay to Identify Dual Action Probes in a Cell Model of Huntington: Aggregate Formation (GFP); PC12 HttQ103-GFP aggregates, Acumen cytometry, 40 h; Potency, µM (highest dose often 46.1 µM), for inactives: top-dose activity change, negative = inhibition, actives largely listed as inhibitors; 220,000 compounds, 1.1% hits; also: potency is read from the fitted curve at half-maximal effect; % is scaled to controls: 0 for no effect and ±100 for the full control effect; nearly all actives have a fitted effect of over 60% in size
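Using laser scanning cytometry, GFP-positive aggregates were counted after lysis of PC12 cells induced with 100 nM tebufenozide to express HTT exon 1 Q103–GFP. Compounds were tested in titration.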
HTT cytoprotect: qHTS Multiplex Assay to Identify Dual Action Probes in a Cell Model of Huntington: Cytoprotection (ATP); PC12 HTT-Q103 induced, cytoprotection, ATP luminescence, 40 h; AID 1471, 2008; Potency, µM (titrated, usually from 56.4 µM), for the others: cytoprotection (ATP increase), actives largely listed as activators; 230,000 compounds, 0.14% hits; also: potency is read from the fitted curve at half-maximal effect; % of control where 0% means no effect; nearly all actives have a fitted effect of over 45% in size
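Compounds were screened for protection of PC12 cells against cell death after tebufenozide induction (100 nM final) of mutant Huntingtin exon 1 (Q103) fused to GFP.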
IMPase inh: qHTS Assay for Identifying the Cell-Membrane Permeable IMPase Inhibitors. Inositol monophosphatase 1 (Rattus norvegicus), P97697. AID 901, 2007. 120,000 tested, under 10 active. inhibition (IP1 accumulation), % at 46.1 µM. CHO-M1 cells, IP1 accumulation, HTRF TR-FRET ratio; active = well fitted curve in the direction sought with a large enough effect in the signal ratio, not every such curve was filed as active; inconclusive = small, poorly fitted or top-dose-only effect, or a change in a side signal; inactive = no such curve, though single readings can be large or run the other way; the % refers to the signal ratio;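 also: cells stimulated with carbachol in lithium chloride buffer; plate controls were DMSO basal wells for no effect and reference inhibitor wells for full effect; higher means more IMPase inhibition seen as more IP1 and lower FRET ratio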
Target sequence (P97697 whole entry, looked up): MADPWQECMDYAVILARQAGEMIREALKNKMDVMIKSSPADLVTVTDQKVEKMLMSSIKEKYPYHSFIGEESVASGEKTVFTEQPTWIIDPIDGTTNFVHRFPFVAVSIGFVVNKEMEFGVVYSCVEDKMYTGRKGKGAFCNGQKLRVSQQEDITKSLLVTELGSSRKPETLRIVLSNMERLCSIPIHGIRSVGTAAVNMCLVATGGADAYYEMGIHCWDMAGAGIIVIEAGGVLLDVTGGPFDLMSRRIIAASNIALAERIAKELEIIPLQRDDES
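The IP-One HTRF competitive assay in carbachol-stimulated CHO-M1 cells quantifies cellular IP1. Compounds spanned up to 46 uM final, and activity is expressed as AC50 from concentration-response fits of the ratio and donor data.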
* = called active by the depositor; ? = inconclusive; . = no result shown; [ ] = another dose, or the depositor's remark. Unless noted, calls follow the shape of the dose curve; as a rule, active = well fitted curve in the direction sought with a large enough effect; inconclusive = small, poorly fitted or top-dose-only effect, or another doubt; inactive = no such curve, though single readings can be large; an effect the other way counts as inactive or inconclusive.

SMILES	NPSR antagonist	PNC inhibitor	ALOX12 inhib	HttQ103 aggreg	HTT cytoprotect	IMPase inh
CN(C)c1ccccc1C(=O)N1CCCC(C(=O)c2ccc3ccccc3c2)C1 (stereo not drawn)	23%	.	.	32µM*	9%	.
COc1ccc(N2C(=O)S[C@@H]3CS(=O)(=O)C[C@@H]32)cc1	16%	-113*	2%	-4%	.	.
CC(C)C[C@H](NC(=O)[C@@H](NC(=O)N[C@@H](Cc1ccccc1)C(=O)O)[C@H]1CCN=C(N)N1)C(=O)N[C@H](C=O)Cc1ccccc1	.	.	.	.	-1%	.
O=[N+]([O-])c1cc(CN2CCCC2)ccc1Sc1ccc(Cl)cc1	-12%	.	.	-8%[9.22 µM]	-18%	.
CC1=C(C)/C(=N\OS(=O)(=O)c2ccc(C)cc2)C=CC1=O	?	?	2%	?	-21%[10 µM]	.
CCCCNC(=O)N(O)C1N(/N=C/c2cccs2)C(=S)SC1(C)C (stereo not drawn)	-9%[7.67 µM]	.	.	-8%[9.22 µM]	15%[10 µM]	.
COc1ccccc1OCc1ccc(C(=O)NC(C)(C)C)o1	-2%[46.1 µM]	-18	-9%	-8%	21%[1.9 µM]	4
O=C(Nc1ccccc1)c1ccccc1OCc1cccc([N+](=O)[O-])c1	-33%	-99*	0%	0%	-13%[10 µM]	.
COc1cccc(NC(=O)C2(S(=O)(=O)c3ccc(Cl)cc3)CC2)c1	-11%	.	.	-11%[9.22 µM]	6%[10 µM]	.
Cc1ccc(/C=C(\C#N)c2nc(-c3cc4c(ccc5ccccc54)oc3=O)cs2)cc1	.	.	.	.	.	-8
CCOC(=O)N1CCN(S(=O)(=O)c2ccc(C(=O)Nc3nnc(CC)o3)cc2)CC1	-1%	-82*	-7%	4%	-4%[10 µM]	.
CCc1cccc(NS(=O)(=O)c2c(C)n[nH]c2C)c1	6%[46.1 µM]	-100*	1%	4%	-7%[10 µM]	4
Cc1ccc(N/C(N)=N/c2nc(C)cc(N3CCCCC3)n2)c(C)c1	10µM*	.	.	13µM*	-44%	.
CN(C)c1nc(OCCNC(=O)COc2ccccc2Cl)nc(N(C)C)n1	-12%[46.1 µM]	-84*	-7%	8%	7%[10 µM]	1
Cc1ccc(OCC(=O)Nc2ccccc2Sc2ccccc2)c([N+](=O)[O-])n1	-15%	-107*	-1%	5%	19%[10 µM]	.
CN1CCCc2cc(C=O)ccc21	-12%[46.1 µM]	-13	-8%	-7%	9%[1.9 µM]	-5
Nc1ncnc(Sc2ncccn2)c1[N+](=O)[O-]	-22%	.	.	5µM*	21%[10 µM]	.
CC1c2ccccc2N(NC(=O)Cc2ccccc2)C1C (stereo not drawn)	-7%	.	.	9%[9.22 µM]	-4%[10 µM]	.
COc1ccc(NC(=O)CSc2nc(-c3ccc(OC)cc3)cc(=O)[nH]2)cc1	.	.	.	.	.	-16
CCOc1ccc(NC(=O)CSc2nccn2C)cc1	6%[46.1 µM]	-100*	4%	4%	-14%[10 µM]	-3
Cc1ccc(C(=O)c2ccccc2C(=O)O)cc1C	3%	.	.	18%	.	.
CC1(C)CC(=O)C2=C(C1)Nc1ccccc1S2	?	.	.	3%[9.22 µM]	4%[10 µM]	.
O=C(NNC(=O)c1cc2cc(Br)ccc2oc1=O)c1ccc(O)cc1O	-41%	.	.	35µM*	?	.
O=C(c1cccc(F)c1)N1CCC[C@@]2(CCN(c3ccccn3)C2)C1	.	.	2%	.	26%	.
Cc1cc(C)c2c(-n3cccc3)nn(C)c2n1	0%[46.1 µM]	-109*	7%	5%	-4%	1
SMILES	NPSR antagonist	PNC inhibitor	ALOX12 inhib	HttQ103 aggreg	HTT cytoprotect	IMPase inh
O=c1c2cn[nH]c2nc(SCc2cc(=O)n3cc(Br)ccc3n2)n1-c1ccc(Br)cc1	-23%	.	.	9%	5%	.
COc1ccc(CCC(=O)Nc2cccc(Cl)c2)cc1	-9%	-83*	0%	-8%	.	.
CCOCC(=O)Nc1nc2ccc(C)cc2s1	-2%[46.1 µM]	-100*	-5%	-18%	-23%[10 µM]	-4
CCCn1c(N)c(NCCN2CCOCC2)c(=O)[nH]c1=O	8%	.	.	-4%	6%[10 µM]	.
CC1(C)Cc2c(C#N)c(NCCCO)nc(-c3ccccc3)c2CO1	-21%[46.1 µM]	24	-3%	17%	-26%	7
O=C(N/N=C/c1ccccc1OC(=O)c1ccc2c(c1)OCO2)c1cccc(F)c1	-9%	20	-1%	2.5µM*	-88%[10 µM]	.
CSc1nnc2c3ccccc3n(CCc3ccccc3)c2n1	?	-118*	-9%	?	-13%[10 µM]	-10
Cc1ccc(CNC(=O)c2ccc(N3CCCC3=O)cc2)cc1	2%[46.1 µM]	23	-7%	21%	10%	1
COc1ccc(-c2c(C#N)c(SCC(=O)Nc3ccc(C)c(C)c3)nc(C)c2C(=O)Nc2ccc(Cl)cc2)cc1	.	.	.	.	.	-9
O=c1c2ccccc2nc(SCc2ccc([N+](=O)[O-])cc2)n1-c1ccccc1	-19%[46.1 µM]	37	-1%	-10%	-21%	2
CCSc1nc2ccccc2n1C(=O)/C=C/c1ccc(OC)c(OC)c1	-59%	27	6%	?	?	.
C=CCNS(=O)(=O)c1nc(C)c(Cl)c(C)c1C#N	-7%[46.1 µM]	-85*	2%	13%	5%	-14
CCOc1nc(-c2ccccc2)ccc1-c1noc(-c2ccco2)n1	-6%[46.1 µM]	-100*	-2%	-2%	9%[10 µM]	-7
CC(NC(=O)CCCCCCN1C(=O)c2ccccc2C1=O)c1ccc2c(c1)CCCC2 (stereo not drawn)	?	?	-4%	10µM*	-15%[10 µM]	14
CC(=O)OC1CC[C@]2(C)C(CC[C@@]3(C)C2C(=O)C=C2C4C(C)C(C)CC[C@@]4(C(=O)O)CCC23C)C1(C)C (stereo partly drawn)	.	.	0%	.	.	.
CCOC(=O)Cn1c(=NC(=O)C2COc3ccccc3O2)sc2cc(S(N)(=O)=O)ccc21 (stereo not drawn)	-2%	-134*	-3%	-14%	0%[10 µM]	.
COc1ccccc1CNC(=S)NCCc1ccccc1	5%	42	-9%	-4%	3.2µM*	.
Cc1ccc(Cn2cc(/C=C(/C#N)C(=O)Nc3cccc(Cl)c3)c3ccccc32)cc1	.	.	.	.	.	-7
COc1ccccc1CN1CC2(CCN(C(=O)c3ccncc3)CC2)C1	.	.	-1%	.	34%	.
NCCC[C@@H](CC(=O)N[C@@H]1CCNC[C@H]1C(=O)N[C@H](CC(=O)N[C@@H](CCC(=O)O)CC(=O)O)Cc1c[nH]c2ccccc12)NC(=O)C[C@H](Cc1ccccc1)NC(=O)[C@@H]1CCCC[C@H]1N	.	.	3%	.	-46%	.
